Compound activity as filed in PubChem.
A selection: hits, their analogues and other compounds. The true share with any hit is near 2.1%.
BJeLR lethal: kills HRASV12-expressing BJeLR cells; BJeLR (HRASV12) viability, CellTiter-Glo ATP luminescence, 48 h; inhibition, % (concentration not given with the values); 0.17% of 300,000 active; AID 1554; in the data active = inhibition above about 50%
PfHsp40 yeast: restores yeast growth despite PfHsp40 toxicity; growth rescue, % at 12.5 µM; 0.68% of 340,000 active; S. cerevisiae expressing PfHsp40, growth rescue, ATP luminescence; AID 504582; in the data active = growth rescue above about 28%, passing the limit was not always enough;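 note: yeast W303a lacking pdr1 and pdr3 grown in galactose medium; growth measured after three days at 30 °C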
MazEF act: activators of E. coli MazEF toxin-antitoxin RNase; P0AE70; FAM/BHQ RNA-DNA oligo cleavage fluorescence, 5 h; activation, % at 20 µM; 0.32% of 350,000 active; AID 504720; in the data active = activation above about 50%
Target sequence (P0AE70 whole entry, looked up): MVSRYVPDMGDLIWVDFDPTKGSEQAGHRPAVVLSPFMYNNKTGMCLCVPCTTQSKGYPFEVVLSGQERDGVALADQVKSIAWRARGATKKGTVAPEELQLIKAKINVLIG
PrP UTR inh: inhibition of PrP 5' UTR reporter expression; cell-based PrP 5' UTR mRNA reporter, plate reader; inhibition, % (test concentration not listed); 0.35% of 340,000 active; in the data active = inhibition above about 52%; note: 0 = median of the neutral control wells
PrPC TRFRET: cell surface PrPC inhibition, primary TR-FRET screen; P04156; TR-FRET read-out; 0.43% of 370,000 active; inhibition, % at 13.8 µM; in the data active = inhibition above about 24%; note: 0% = median of the test wells and 100% = reference compound wells
DUSP3 inh: DUSP3 (human) phosphatase inhibition; P51452; recombinant VHR phosphatase, pNPP absorbance; inhibition, % at 13.3 µM; 0.52% of 290,000 active; in the data active = inhibition above about 50%
Target sequence (P51452 whole entry, looked up): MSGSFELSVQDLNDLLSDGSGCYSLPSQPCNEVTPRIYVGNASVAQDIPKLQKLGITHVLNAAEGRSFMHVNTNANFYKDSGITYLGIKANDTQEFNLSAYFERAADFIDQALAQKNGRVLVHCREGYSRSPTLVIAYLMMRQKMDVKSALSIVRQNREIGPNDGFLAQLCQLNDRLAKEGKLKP
PrP 5UTR single: prion 5' UTR mRNA inhibition, cherry-pick retest; shares compounds with PrP UTR inh; cell-based prion protein 5' UTR reporter, plate reader; inhibition, % at 2.5 µM; 48% of 1,100 active; AID 504592; in the data active = inhibition above about 54%
Active calls of the source: *; u = inconclusive; x = not tested or not shown.

SMILES | BJeLR lethal | PfHsp40 yeast | MazEF act | PrP UTR inh | PrPC TRFRET | DUSP3 inh | PrP 5UTR single
Cc1cc(C)cc(Cn2c3ccc(NC(=O)NCc4ccc(F)cc4)cc3c(=O)n2C)c1 | x | x | x | x | 12 | x | x
C=C1C(=O)OC2CC3(C)OC3CCC(C)=CC(OC(C)=O)C12 (configuration not stated) | x | 0 | 5 | -18 | 5 | x | x
CCN(C[C@H]1N[C@@](C)(C(=O)OC)[C@H]2C(=O)N(C)C(=O)[C@@H]12)C(=O)c1ccc(C(C)(C)C)cc1 | x | 1 | 2 | 58* | -3 | x | -12
Cc1cccc(/C=C2\CCC(=C3SCCCS3)C2=O)c1 | 5 | -2 | -1 | 55* | -3 | 6 | u
Cc1ccc(CNC(=O)C2CCN(c3nnc(N4CCCC4=O)s3)CC2)cc1 | -15 | 2 | 2 | 69* | 7 | 29 | -4
CN(Cc1ccccc1)C(=O)c1ccc(NC(=O)Cc2ccc(NC(=O)C3CCCN(C(=O)C4CC4)C3)cc2)cc1 (configuration not stated) | x | 2 | -7 | 86* | -3 | x | -11
CCN1C(=O)[C@H]2[C@H]3CN=C(SCc4ccccc4)N3[C@@](Cc3ccccc3)(C(=O)OC)[C@H]2C1=O | x | -1 | 14 | -17 | 1 | x | x
COC(=O)c1c(N)sc(C(=O)NCCc2ccccc2)c1C | 14 | -1 | 0 | 70* | 13 | 4 | 64*
COc1nc(-c2ccccc2)cc(-c2ccc(OC)c(OC)c2)n1 | -4 | 5 | 19 | -149 | 7 | 16 | x
CCCCCCCCN1C(=O)[C@H](CC(=O)N2CCOCC2)C[C@@]2(C(=O)OC)CC(C)(C)CC=C12 | x | x | x | x | 9 | x | x
CC(C)(O)/C=C/C(=O)[C@](C)(O)C1[C@H](O)C[C@@]2(C)C3CC=C4C(C[C@H](O)[C@@H](O)C4(C)C)[C@]3(C)C(=O)C[C@]12C (some centres not stated) | x | 3 | 5 | 65* | x | x | 75*
Cc1ccccc1N1C(=O)CC2(CCCC2)CC1=O | 5 | 1 | -7 | 82* | -6 | 8 | -7
COc1ccc(NC(=O)c2cc3ccccc3[nH]2)cc1 | -1 | -1 | -1 | -62 | -6 | 13 | x
O=C1c2ccccc2C(O)(c2ncc[nH]2)N1C1CCCCC1 (configuration not stated) | 11 | 2 | 7 | 69* | -2 | 4 | -17
N[C@@H](Cc1ccccc1)C(=O)N1C[C@H]2C[C@@H](C1)c1cccc(=O)n1C2 | -4 | 0 | 2 | 67* | 16 | 13 | -12
Cc1ccc(C(=O)O/N=C(\N)c2ccccn2)c(Cl)c1 | 10 | -4 | 12 | 81* | -5 | 19 | 94*
C[C@]12CCC3C(CCC4=CC(O)CC[C@@]43/C=N/O)C1(O)CCC2C1=CC(=O)OC1 (some centres not stated) | 69* | 0 | 7 | 80* | 2 | 20 | 70*
Cc1ccc(NN2C(=O)C=C(c3ccccc3)C2=O)cc1 | 0 | x | 13 | x | 1 | 35 | x
CC(=O)Nc1ccc(SCC(=O)c2cc(C)n(Cc3cccs3)c2C)cc1 | -1 | -2 | 8 | 61* | 3 | 4 | 36
O=C(Nc1ccc(F)cc1)OCc1cn(Cc2ccc(F)c(F)c2)nn1 | x | x | x | x | 6 | x | x
O=c1c2ccccc2nc(-c2ccc(Cl)cc2Cl)n1CCCn1ccnc1 | 4 | 3 | -2 | -6 | -3 | 41 | x
O=C(CNC(=O)c1ccccc1Br)N/N=C/c1cc(Br)ccc1O | 1 | 1 | 0 | 1 | 2 | -16 | x
CC(=O)Nc1ccc(SCC(=O)c2cc(C)n(-c3ccccc3F)c2C)cc1 | 1 | 0 | -9 | 68* | 4 | -4 | 21
Clc1nssc1=Nc1ccc(Br)cc1 | 7 | -1 | -11 | -52 | 0 | 13 | x
COc1ccc2[nH]cc(C(C)c3c[nH]c4ccccc34)c2c1 (configuration not stated) | x | x | x | x | -1 | x | x
CCOc1ccc(N(CC(=O)N2CCc3ccccc32)S(=O)(=O)c2c(C)noc2C)cc1 | 1 | 0 | 11 | 79* | -5 | 25 | 9
Cc1nc2c(ccc3c([N+](=O)[O-])cccc32)c(C)c1C | -1 | 0 | -16 | 71* | -5 | 22 | -53
